{"source": "paper PMC4336329", "about": "(PLoS ONE, 2015)", "note": "In all, about 310,000 compounds went through this assay and about 14,000 (4.5%) showed an effect of 50% or more. Effects have a minus sign here. This excerpt belongs to a sample that is enriched for strong results.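 Further: peak tail current of the secondary pulse compared with the same well before compound.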"}
{"target": "human ether-à-go-go-related gene (hERG) potassium channel (human, UniProt Q12809)", "sequence (Q12809 whole entry, looked up)": "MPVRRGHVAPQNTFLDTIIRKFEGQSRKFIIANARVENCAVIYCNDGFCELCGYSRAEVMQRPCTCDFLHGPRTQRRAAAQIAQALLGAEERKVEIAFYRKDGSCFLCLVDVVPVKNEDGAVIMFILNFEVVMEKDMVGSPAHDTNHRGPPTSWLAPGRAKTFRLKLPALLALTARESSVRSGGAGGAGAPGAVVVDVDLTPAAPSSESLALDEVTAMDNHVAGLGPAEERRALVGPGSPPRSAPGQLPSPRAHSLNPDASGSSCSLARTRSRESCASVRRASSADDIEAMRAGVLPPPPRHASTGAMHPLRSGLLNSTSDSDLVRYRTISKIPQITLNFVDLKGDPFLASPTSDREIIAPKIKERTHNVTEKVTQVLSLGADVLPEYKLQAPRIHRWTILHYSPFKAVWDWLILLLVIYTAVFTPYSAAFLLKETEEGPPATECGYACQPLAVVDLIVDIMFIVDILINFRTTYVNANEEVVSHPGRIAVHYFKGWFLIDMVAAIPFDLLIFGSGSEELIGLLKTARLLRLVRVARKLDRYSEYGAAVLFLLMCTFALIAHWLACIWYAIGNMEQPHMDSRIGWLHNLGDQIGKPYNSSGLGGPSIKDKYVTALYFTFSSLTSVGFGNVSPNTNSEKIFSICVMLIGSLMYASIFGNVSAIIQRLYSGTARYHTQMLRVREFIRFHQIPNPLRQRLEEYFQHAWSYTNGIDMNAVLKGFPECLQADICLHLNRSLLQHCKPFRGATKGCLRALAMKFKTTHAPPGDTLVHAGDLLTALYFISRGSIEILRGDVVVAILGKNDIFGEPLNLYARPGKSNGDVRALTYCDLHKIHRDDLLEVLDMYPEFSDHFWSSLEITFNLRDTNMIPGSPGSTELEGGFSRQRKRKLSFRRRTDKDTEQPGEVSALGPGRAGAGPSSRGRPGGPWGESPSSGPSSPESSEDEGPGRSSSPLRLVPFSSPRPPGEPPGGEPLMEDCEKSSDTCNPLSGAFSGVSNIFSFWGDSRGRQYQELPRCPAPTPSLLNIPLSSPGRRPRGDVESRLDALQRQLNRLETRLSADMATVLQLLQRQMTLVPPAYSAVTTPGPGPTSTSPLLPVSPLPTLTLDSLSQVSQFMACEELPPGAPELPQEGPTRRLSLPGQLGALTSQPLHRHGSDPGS", "assay": "primary screen, population patch clamp on CHO cells stably expressing hERG; higher = less effect of the substance", "units": {"hERG current change (%, negative = inhibition) at 10uM": "%"}}
{"smiles": "Cn1c(=O)[nH]c(=O)c2c1[nH]c(=S)n2Cc1ccccc1", "hERG current change (%, negative = inhibition) at 10uM": 17.5}
{"smiles": "CC(C)Cc1nc2oc3c(=O)[nH]cnc3c2c2c1CCC2", "hERG current change (%, negative = inhibition) at 10uM": -7.29}
{"smiles": "O=C(CCc1ccc(S(=O)(=O)N2CCOCC2)cc1)N1CCc2ccccc2C1", "hERG current change (%, negative = inhibition) at 10uM": -14.5}
{"smiles": "Cc1cc(N(CN2CCCC2=O)C(=O)c2ccc(OC(C)C)cc2)no1", "hERG current change (%, negative = inhibition) at 10uM": -2.94}
{"smiles": "O=C(NC1CC1)C1CCN(C(=O)c2ccc(Cl)cc2)CC1", "hERG current change (%, negative = inhibition) at 10uM": 19.8}
{"smiles": "CCCc1ccc(Oc2cc(N3CCOCC3)nc(-c3ccccc3)n2)cc1", "hERG current change (%, negative = inhibition) at 10uM": 21.5}
{"smiles": "COCc1cc(=O)n2[nH]c(-c3cccc(Br)c3)cc2n1", "hERG current change (%, negative = inhibition) at 10uM": -24.2}
{"smiles": "Cc1ccc(Cn2c(=N)c(C(=O)NCCN3CCOCC3)cc3c(=O)n4ccccc4nc32)cc1", "hERG current change (%, negative = inhibition) at 10uM": -63.2}
{"smiles": "CCn1c(SCC(=O)Nc2ccc(NC(=O)c3ccco3)c(OC)c2)nc2ccccc2c1=O", "hERG current change (%, negative = inhibition) at 10uM": -20}
{"smiles": "CCN1CCN(c2ccc(S(=O)(=O)N3CCOCC3)cc2NC(=O)c2ccccc2SC)CC1", "hERG current change (%, negative = inhibition) at 10uM": -60.1}
{"smiles": "CCOC(=O)C1CCCCC12C(C#N)=C(N)Oc1n[nH]c(C)c12", "note": "(stereo not shown)", "hERG current change (%, negative = inhibition) at 10uM": 10.1}
{"smiles": "Cc1cc(CN(C)C)c(OC(=O)N(C)C)cc1C.Cl", "hERG current change (%, negative = inhibition) at 10uM": 16.1}
{"smiles": "CC(C)CC(COCc1ccc(Cl)cc1)N1CCN(C(=O)c2cccc(C(F)(F)F)c2)CCC1=O", "note": "(stereo not shown)", "hERG current change (%, negative = inhibition) at 10uM": -38.1}
{"smiles": "CC1=NS(=O)(=O)c2cc(Cl)ccc2N1", "hERG current change (%, negative = inhibition) at 10uM": -2.63}
{"smiles": "O=C(Cc1ccc(S(=O)(=O)N2CCOCC2)s1)OCc1ccc(Cl)cc1", "hERG current change (%, negative = inhibition) at 10uM": -20.1}
{"smiles": "COC(=O)C(NC(=O)CSc1nc(N)cc(=O)[nH]1)c1ccccc1", "note": "(stereo not shown)", "hERG current change (%, negative = inhibition) at 10uM": 18.3}
{"smiles": "Br.COC(=O)c1ccc(CN2CCSC2=N)cc1", "hERG current change (%, negative = inhibition) at 10uM": 6.85}
{"smiles": "CC(=O)/C(=N\\Nc1ccc(C)cc1)Sc1nncn1C", "hERG current change (%, negative = inhibition) at 10uM": -12.8}
{"smiles": "Cc1cc(C)c2c(N)c3cccc(C)c3nc2n1", "hERG current change (%, negative = inhibition) at 10uM": -64.7}
{"smiles": "COc1ccccc1NC(=O)Cn1cncc1-c1ccc([N+](=O)[O-])cc1", "hERG current change (%, negative = inhibition) at 10uM": 2.57}
{"smiles": "Nc1c(-c2cccc(Cl)c2)cnc2c(-c3ccccc3)cnn12", "hERG current change (%, negative = inhibition) at 10uM": 13.9}
{"smiles": "CCC(C)N=CC1=C(O)C(C(=O)OC)C(C)(C)CC1=O", "note": "(stereo not shown)", "hERG current change (%, negative = inhibition) at 10uM": -5.35}
{"smiles": "COC(=O)c1ccccc1NC(=O)NCc1ccccn1", "hERG current change (%, negative = inhibition) at 10uM": -6.01}
{"smiles": "O=C(Cn1nc(Cc2cccnc2)c2ccccc2c1=O)NCc1ccc2c(c1)OCO2", "hERG current change (%, negative = inhibition) at 10uM": -25.8}
{"smiles": "COc1ccc(S(=O)(=O)N2CCCCCC2)cc1C(=O)N(C)Cc1ccc(C)cc1", "hERG current change (%, negative = inhibition) at 10uM": -40.3}
{"smiles": "Fc1ccc(-c2nnc(SCc3cccnc3)o2)cc1", "hERG current change (%, negative = inhibition) at 10uM": -3.91}
{"smiles": "O=C(CSc1ccc2nnc(-c3cccnc3)n2n1)Nc1ccccc1C(F)(F)F", "hERG current change (%, negative = inhibition) at 10uM": -33.3}
{"smiles": "Cc1c(CC(=O)N2C[C@H]3C[C@@H](C2)c2cccc(=O)n2C3)c(=O)oc2cc(O)c(Cl)cc12", "hERG current change (%, negative = inhibition) at 10uM": 9.44}
{"smiles": "COc1ccc(N2CCN(C(=O)C3CCN(S(=O)(=O)c4ccc(C)cc4)CC3)CC2)cc1", "hERG current change (%, negative = inhibition) at 10uM": -10.2}
{"smiles": "CC1CCCN(CC(=O)Nc2cccc([N+](=O)[O-])c2)C1", "note": "(stereo not shown)", "hERG current change (%, negative = inhibition) at 10uM": -16.7}
{"smiles": "CN(C)c1ccc(/C=C/c2nc3ccccc3s2)cc1", "hERG current change (%, negative = inhibition) at 10uM": 17.7}
{"smiles": "CC(=O)n1cc([C@H]2C=C(C(=O)NCc3ccccc3)O[C@@H](OCCCCO)C2)c2ccccc21", "hERG current change (%, negative = inhibition) at 10uM": -62}
{"smiles": "CC(C)N(CCCNC(=O)c1ccc(CS(=O)(=O)c2c(Cl)cccc2Cl)o1)Cc1ccccc1", "hERG current change (%, negative = inhibition) at 10uM": -67.7}
{"smiles": "CCCN(CC(=O)Nc1ccccc1C)C(=O)c1ccc(N2CCCC2)c([N+](=O)[O-])c1", "hERG current change (%, negative = inhibition) at 10uM": -41.3}
{"smiles": "COc1cccc(CN2CCC(n3nccc3NC(=O)CCCc3ccccc3)CC2)c1", "hERG current change (%, negative = inhibition) at 10uM": -71.3}
{"smiles": "COc1ccccc1NC(=O)NCC(=O)Nc1c(C)cccc1C", "hERG current change (%, negative = inhibition) at 10uM": 30.5}
{"smiles": "Cc1ccc(NC(=S)N=Nc2c(O)[nH]c3ccccc23)cc1", "hERG current change (%, negative = inhibition) at 10uM": 9.41}
{"smiles": "COc1ccc(NC(=O)NC2CCCc3ccccc32)c(OC)c1", "note": "(stereo not shown)", "hERG current change (%, negative = inhibition) at 10uM": 13.3}
{"smiles": "O=C(CCN1CCN(C(=O)c2ccccc2)CC1)c1ccc(Br)cc1", "hERG current change (%, negative = inhibition) at 10uM": -29.5}
{"smiles": "COc1ccc(CNC(=O)C(C)N2CCN(c3ccc(C(C)=O)cc3)CC2)cc1", "note": "(stereo not shown)", "hERG current change (%, negative = inhibition) at 10uM": -55.1}
{"smiles": "COCCc1nnc(NC(=O)Cc2ccccc2)s1", "hERG current change (%, negative = inhibition) at 10uM": 4.67}
{"smiles": "Cc1ccc(-n2cccn2)c(CN2CCCC(C(=O)c3ccc4c(c3)OCO4)C2)c1", "note": "(stereo not shown)", "hERG current change (%, negative = inhibition) at 10uM": -77.2}
{"smiles": "O=C(Nc1cccc(C(F)(F)F)c1)c1cccnc1", "hERG current change (%, negative = inhibition) at 10uM": -21.3}
{"smiles": "Cc1ccccc1C(=O)NCCCc1ccccc1", "hERG current change (%, negative = inhibition) at 10uM": 12.5}
{"smiles": "O=C(NN1C(=O)C2C3C=CC(C4CC34)C2C1=O)c1ccc(Br)cc1", "note": "(stereo not shown)", "hERG current change (%, negative = inhibition) at 10uM": 22.8}
{"smiles": "O=C(/C=C/c1ccc([N+](=O)[O-])s1)N1CCCC1", "hERG current change (%, negative = inhibition) at 10uM": -52.9}
{"smiles": "O=C(CSc1nnc(-c2ccco2)c(-c2ccco2)n1)Nc1ccccc1", "hERG current change (%, negative = inhibition) at 10uM": -75.2}
{"smiles": "CCOC(=O)C1CCCN(C(=O)/C=C/c2ccccc2[N+](=O)[O-])C1", "note": "(stereo not shown)", "hERG current change (%, negative = inhibition) at 10uM": -12.6}
{"smiles": "Cc1ccc(C)c(NC(=S)N2CCCCCC2)c1", "hERG current change (%, negative = inhibition) at 10uM": 0.578}
{"smiles": "COc1ccc(CN2CCC(C(N)=O)CC2)cc1OCc1ccccc1.O=C(O)C(=O)O", "hERG current change (%, negative = inhibition) at 10uM": -19.1}
{"smiles": "O=C(O)c1ccc([N+](=O)[O-])c2c1C(=O)c1ccccc1C2=O", "hERG current change (%, negative = inhibition) at 10uM": 23.5}
{"smiles": "Cc1ccc(C(C(=O)NC2CCCCC2)N(C(=O)CCCC(=O)Nc2ccccn2)c2ccc3c(c2)OCCO3)cc1", "note": "(stereo not shown)", "hERG current change (%, negative = inhibition) at 10uM": -3.99}
